Here are results for 7 compounds from PubChem BioAssay (NCI).

The panel holds about 83,000 compounds, 20% with a hit somewhere; the sample as a whole holds those more often.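 96-well plates, one dose, 48 hours. Percent growth reported; active if below 10.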 Unmarked numbers belong to inactive results. Calls of active or inactive are those of the source.

Among the test systems are SK-MEL-2 melanoma; EKVX NSCLC; SN12C renal; UO-31 renal; TK-10 renal; ACHN renal; CAKI-1 renal; A498 renal; CCRF-CEM leukemia; MOLT-4 leukemia; SR leukemia; RPMI-8226 leukemia; OVCAR-8 ovarian; OVCAR-5 ovarian; OVCAR-4 ovarian; SK-OV-3 ovarian; IGROV1 ovarian; OVCAR-3 ovarian; HS 578T breast; NCI/ADR-RES ovarian.
What all share (test): NCI-60 one-dose screen, 48 h (100 = growth as untreated, 0 = no growth, -100 = all killed)
Holding throughout (conditions): 10 µM unless noted

For `COc1ccc([C@H]2c3[nH]c4ccccc4c3C[C@H]3C(=O)N(CCCCCCC(=O)NO)CC(=O)N23)cc1`, the growth is 31.4% in the assay with SK-MEL-2 melanoma; 66.8% with EKVX NSCLC; 46.5% with SN12C renal; 43.8% with UO-31 renal; 43.5% with TK-10 renal; 22.1% in the assay on ACHN renal. Also, the growth with CAKI-1 renal was 43.9%; in the assay with A498 renal, -4.1% (active); in the assay on CCRF-CEM leukemia it was 13.3%; in the assay on MOLT-4 leukemia it was 12.1%; in the assay on SR leukemia it was 16.5%; in the assay on RPMI-8226 leukemia it was -9.73% (active). Moreover, the growth is 30.3% with OVCAR-8 ovarian; 23.3% with OVCAR-5 ovarian; 54.3% in the assay with OVCAR-4 ovarian; 55.3% in the assay with SK-OV-3 ovarian; 34.3% in the assay with IGROV1 ovarian; 33.9% with OVCAR-3 ovarian. The growth in the assay on HS 578T breast was 47.7%; in the assay with NCI/ADR-RES ovarian, 58.4%.

As to `N/C(=N\OC(=O)c1ccccc1)C(Cc1ccccc1)C(=O)NOC(=O)c1ccccc1` (stereo not given), the growth was 89.7% in the assay with SK-MEL-2 melanoma; 59.2% in the assay on EKVX NSCLC; 68.8% in the assay on SN12C renal; -59.5% (active) with UO-31 renal; 78.3% in the assay on TK-10 renal; 15.1% with ACHN renal. Also, the growth was -44.6% (active) with CAKI-1 renal; 59.5% in the assay on A498 renal; 9.98% (active) in the assay on CCRF-CEM leukemia; 35.2% in the assay with MOLT-4 leukemia; 6.24% (active) in the assay on SR leukemia; 16.4% in the assay with RPMI-8226 leukemia. The growth in the assay with OVCAR-8 ovarian was 38%; with OVCAR-5 ovarian it was 101%; in the assay with OVCAR-4 ovarian, 66.8%; in the assay with SK-OV-3 ovarian, 103%; with IGROV1 ovarian it was -63.2% (active); in the assay on OVCAR-3 ovarian, 51.3%. Besides, the growth in the assay on HS 578T breast was -14.5% (active); in the assay with NCI/ADR-RES ovarian, 18.3%.

For the compound `CC1OC(n2c3ccccc3c3c4c(c5c6ccccc6[nH]c5c32)C(=O)N(CCN[C@H]2CCC[C@@H]2N)C4=O)CC(O)C1O` (stereo not given in full), the growth in the assay with SK-MEL-2 melanoma is 74.5%; with EKVX NSCLC it was 45.9%; with SN12C renal, 17.9%; with UO-31 renal, 66.8%; with TK-10 renal it was 52.8%; in the assay on ACHN renal, 45.6%. For the same compound, the growth with CAKI-1 renal was 85.7%; in the assay with A498 renal, 77.9%; with CCRF-CEM leukemia, 27.1%; in the assay with MOLT-4 leukemia, 7.62% (active); in the assay on SR leukemia it was -1.11% (active); in the assay with RPMI-8226 leukemia, 4.77% (active). Besides, the growth in the assay on OVCAR-8 ovarian was 27.7%; with OVCAR-5 ovarian, 80.4%; with OVCAR-4 ovarian, 34.9%; in the assay on SK-OV-3 ovarian, 40.7%; with IGROV1 ovarian, 36.4%; in the assay with OVCAR-3 ovarian it was 52.7%. For the same compound, the values for the growth in the assay on HS 578T breast and in the assay on NCI/ADR-RES ovarian were 52.3% and 88.2%, respectively.

Regarding `CN(C)c1nc(-c2ccco2)n2nc(-c3ccc(Cl)cc3)cc2n1`, the growth is 99.2% with SK-MEL-2 melanoma; 84.2% in the assay on EKVX NSCLC; 86.6% in the assay on SN12C renal; 20.7% with UO-31 renal; 23.1% in the assay with TK-10 renal; 28.5% with ACHN renal. Also, the growth in the assay on CAKI-1 renal is 74.1%; with A498 renal, 75.8%; in the assay on CCRF-CEM leukemia, 86.7%; with MOLT-4 leukemia it was 86.8%; with SR leukemia, 52.7%; in the assay with RPMI-8226 leukemia, 74.8%. For the same compound, the growth in the assay with OVCAR-8 ovarian is 50.8%; in the assay with OVCAR-5 ovarian, 90%; in the assay on OVCAR-4 ovarian it was -10.2% (active); with SK-OV-3 ovarian, 45.9%; in the assay with IGROV1 ovarian, 55.8%; with OVCAR-3 ovarian it was 74.1%. For the same compound, the growth in the assay with HS 578T breast is 65.1%; in the assay with NCI/ADR-RES ovarian, 69%.

As to `COc1cc(/C=C/c2cc(/C=C/c3ccc(O)c(OC)c3)n(C(=O)Nc3ccc(F)c(Cl)c3)n2)ccc1O`, the growth was -25% (active) with SK-MEL-2 melanoma; -17.7% (active) with EKVX NSCLC; 2.06% (active) in the assay on SN12C renal; -17% (active) in the assay with UO-31 renal; 24% in the assay with TK-10 renal; 5.73% (active) in the assay with ACHN renal. For the same compound, the growth with CAKI-1 renal was -39.1% (active); in the assay on A498 renal, -13.6% (active); in the assay with CCRF-CEM leukemia, 0.872% (active); in the assay on MOLT-4 leukemia it was -17.7% (active); in the assay with SR leukemia it was 1.44% (active); in the assay on RPMI-8226 leukemia, -11.3% (active). The growth was -44% (active) in the assay on OVCAR-8 ovarian; 0.879% (active) in the assay on OVCAR-5 ovarian; 9.26% (active) with OVCAR-4 ovarian; -31.2% (active) in the assay with SK-OV-3 ovarian; 4.57% (active) with IGROV1 ovarian; -26.4% (active) in the assay with OVCAR-3 ovarian. For the same compound, the figures for the growth in the assay on HS 578T breast and in the assay with NCI/ADR-RES ovarian were -12.9% (active) and 12%, respectively.

`CCN1C(=O)/C(=C/N2N=C(c3ccc(Cl)cc3)CC2c2ccc(OC)cc2)SC1=S` (stereo not given): the growth with SK-MEL-2 melanoma is 84.4%; in the assay with EKVX NSCLC it was 93.6%; with SN12C renal, 86.2%; in the assay with UO-31 renal, 71.1%; in the assay on TK-10 renal, 102%; with ACHN renal, 94.1%. Also, the growth in the assay with CAKI-1 renal was 91.6%; with A498 renal it was 64.4%; with CCRF-CEM leukemia it was 100%; in the assay on MOLT-4 leukemia, 73.4%; in the assay on SR leukemia, 84.2%; with RPMI-8226 leukemia, 101%. Besides, the growth with OVCAR-8 ovarian is 93.1%; in the assay with OVCAR-5 ovarian it was 101%; in the assay on OVCAR-4 ovarian it was 84.4%; in the assay with SK-OV-3 ovarian, 87.4%; in the assay on IGROV1 ovarian, 84.3%; in the assay with OVCAR-3 ovarian, 104%. The growth in the assay on HS 578T breast was 95.2%; in the assay with NCI/ADR-RES ovarian it was 96.8%.

Consider `c1cn2cc(-c3ccc4ncn(C5CCCCC5)c4c3)nc(-c3ccc4c(c3)ncn4C3CCCCC3)c2n1`, for which the growth is -65.6% (active) in the assay on SK-MEL-2 melanoma; -13.1% (active) in the assay with EKVX NSCLC; -54.6% (active) with SN12C renal; -85.4% (active) in the assay on UO-31 renal; -59.3% (active) in the assay with TK-10 renal; -58.8% (active) in the assay on ACHN renal. The growth in the assay on CAKI-1 renal is 17.2%; with A498 renal, -88.1% (active); with CCRF-CEM leukemia it was 4.28% (active); in the assay on MOLT-4 leukemia it was -30.5% (active); in the assay with SR leukemia, 2.47% (active); with RPMI-8226 leukemia, -37.9% (active). In addition, the growth is -24.1% (active) with OVCAR-8 ovarian; -24% (active) with OVCAR-5 ovarian; 2.84% (active) with OVCAR-4 ovarian; -71.9% (active) in the assay on SK-OV-3 ovarian; -41.9% (active) with IGROV1 ovarian; -85.2% (active) with OVCAR-3 ovarian. The growth is 3.4% (active) with HS 578T breast and 1.11% (active) with NCI/ADR-RES ovarian.
